Reference: publication PMC4336329 (PLoS ONE, 2015)
Out of some 310,000 compounds screened, about 14,000 (4.5%) showed an effect of 50% or more. Effects have a minus sign here. The sample as a whole holds a higher share of strong results than the screen did.

Target: human ether-à-go-go-related gene (hERG) potassium channel (human, UniProt Q12809)
Experiment: primary screen, population patch clamp on CHO cells stably expressing hERG; higher = less effect of the substance
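Further: peak tail current of the secondary pulse compared with the same well before compound.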

Chain of human ether-à-go-go-related gene (hERG) potassium channel (Q12809 whole entry, looked up): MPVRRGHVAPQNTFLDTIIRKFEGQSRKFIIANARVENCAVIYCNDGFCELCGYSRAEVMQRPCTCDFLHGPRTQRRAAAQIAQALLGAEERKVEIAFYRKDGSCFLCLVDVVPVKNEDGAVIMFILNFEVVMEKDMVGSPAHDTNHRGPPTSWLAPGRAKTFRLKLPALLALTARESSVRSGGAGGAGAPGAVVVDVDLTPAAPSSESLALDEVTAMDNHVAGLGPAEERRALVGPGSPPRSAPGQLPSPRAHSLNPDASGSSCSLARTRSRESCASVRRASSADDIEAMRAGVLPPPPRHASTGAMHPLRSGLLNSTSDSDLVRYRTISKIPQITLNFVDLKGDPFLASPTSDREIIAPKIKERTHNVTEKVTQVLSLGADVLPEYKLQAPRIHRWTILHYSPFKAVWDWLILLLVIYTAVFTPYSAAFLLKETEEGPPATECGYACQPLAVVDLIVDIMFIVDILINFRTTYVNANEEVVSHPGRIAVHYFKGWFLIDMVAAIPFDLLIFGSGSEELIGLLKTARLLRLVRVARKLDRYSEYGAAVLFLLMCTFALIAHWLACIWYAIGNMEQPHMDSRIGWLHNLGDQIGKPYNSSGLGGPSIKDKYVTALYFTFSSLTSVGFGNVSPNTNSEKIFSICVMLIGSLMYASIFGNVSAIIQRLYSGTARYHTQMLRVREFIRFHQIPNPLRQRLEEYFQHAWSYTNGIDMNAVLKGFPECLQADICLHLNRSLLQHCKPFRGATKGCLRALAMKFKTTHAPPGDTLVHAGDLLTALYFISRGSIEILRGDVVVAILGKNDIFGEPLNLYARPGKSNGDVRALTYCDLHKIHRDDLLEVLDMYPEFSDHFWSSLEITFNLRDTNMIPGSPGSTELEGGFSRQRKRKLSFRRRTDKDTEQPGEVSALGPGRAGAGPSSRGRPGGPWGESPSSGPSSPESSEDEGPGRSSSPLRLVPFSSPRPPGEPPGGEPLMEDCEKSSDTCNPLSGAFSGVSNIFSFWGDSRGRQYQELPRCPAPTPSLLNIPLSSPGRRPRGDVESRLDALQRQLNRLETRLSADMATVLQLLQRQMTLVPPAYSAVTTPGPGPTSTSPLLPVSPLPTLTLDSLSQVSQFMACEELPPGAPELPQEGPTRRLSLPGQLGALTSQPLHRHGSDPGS

Row | SMILES | hERG current change (%, negative = inhibition) at 10uM [%]
1 | O=C(CSc1nc(C2CC2)nc2sc3c(c12)CCCC3)NCc1ccco1 | -6.99
2 | CCc1ccc(CN2CCC(N3CCC(C(=O)N4CCCC4)CC3)CC2)o1 | -70
3 | Cc1ccc2[nH]c(-c3cccc(N)c3)cc2c1 | 18.4
4 | COc1ccc(NC(=O)CN(C)C(=O)c2cn(-c3ccccc3)nc2-c2ccc(Cl)cc2)cc1 | 12.1
5 | Cc1ccc(N2CC(C(=O)N3CCc4ccccc4C3)CC2=O)cc1 (stereo not shown) | -44.5
6 | Cc1ccc2cc(CN(CCc3ccccc3)C(=S)NCCCN(C)C)c(=O)[nH]c2c1 | -72
7 | O=C(CCS(=O)(=O)c1ccccc1)N1CCN(c2ccc(F)cc2)CC1 | -35.9
8 | NC(=O)c1ccccc1NC(=O)Nc1ccccc1Cl | 11.8
9 | COc1ccc(CN2CCCC(C(=O)c3cccc(C(F)(F)F)c3)C2)cc1O (stereo not shown) | -62.2
10 | Cc1occc1-c1nnc(SCC(=O)N2CCN(c3ccccc3)CC2)n1C | -27.8
11 | COc1ccc(C(=O)O)nc1C | 5.78
12 | O=C(Nc1ccc(Cl)cc1)c1cccc(S(=O)(=O)Nc2ccccn2)c1 | -6.23
13 | CCOc1ccc(N/C(=N/c2nc(C)cc(C)n2)NC(C)=O)cc1 | -12.2
14 | COc1cc(CCC(=O)OCC(=O)Nc2ccc(Br)cc2F)cc(OC)c1OC | -11.6
15 | CC(C)(C)n1nc2c(c1NC(=O)c1ccc(F)c(F)c1)CS(=O)(=O)C2 | 3.79
16 | CCc1cc(C(c2ccncc2)N2CCN(C)CC2)c(NC(=O)c2ccccc2)s1 (stereo not shown) | -40.2
17 | Cc1ccc2nc(C)c3c(c2c1)OC(C(C)(Cl)Br)C3 (stereo not shown) | -16.5
18 | Cc1ccc(C(=O)NCN2CCN(c3ccc(F)cc3)CC2)cc1 | -28.9
19 | CN1CCN(CC(O)COCCOc2ccc(Br)cc2)CC1.Cl (stereo not shown) | 10.4
20 | Cc1ccc(NC(=O)CSCC(=O)NCc2ccco2)cc1 | -0.0131
21 | COc1ccccc1N1CCN(CCCNC(=O)C2CCCN(c3ncnc4c3nc3n4CCCCC3)C2)CC1 (stereo not shown) | -40.3
22 | COc1ccc(CC(C)NCCC(c2ccccc2)c2ccccc2)cc1 (stereo not shown) | -71.5

Row | SMILES | hERG current change (%, negative = inhibition) at 10uM [%]
23 | O=C1C(=O)N(CCCN2CCOCC2)C(c2ccc(F)cc2)/C1=C(/O)c1ccccc1 (stereo not shown) | 23
24 | Cc1cc(OC(=O)c2ccccc2Cl)ccc1N1C(=O)CCC1=O | -1.98
25 | CC(C)(C)NC(=O)NC(=O)CSc1nnc2ccccn12 | -2.98
26 | COc1ccc(NC(=O)CCc2nnc3ccc(N4CCN(c5cccc(OC)c5)CC4)nn23)cc1 | -22.8
27 | COc1ccc(/C=C/C(=O)NCc2cn(C)nc2C)cc1COc1ccc(Br)cc1 | 7.33
28 | O=C(NNC(=O)c1nn(-c2ccc(F)cc2)ccc1=O)c1ccccc1Cl | -5
29 | CCN(CC)C(=O)Cn1cc(S(=O)(=O)CC(=O)NCc2ccccc2)c2ccccc21 | -11.6
30 | c1ccc(-c2nc(N3CCN(c4ccccc4)CC3)nc(-n3ccnc3)n2)cc1 | -2.66
31 | COc1ccc(C2c3sc(=O)[nH]c3SC3C4CCC(C4)C23)cc1OC (stereo not shown) | -17.5
32 | Cc1ccc(C2=NN(CC(=O)NCCN(CC(C)C)CC(C)C)C(=O)CC2)cc1 | -50.2
33 | Clc1ccc(-c2csc(Nc3cccnc3)n2)cc1 | 13.5
34 | Cc1ccc(NC(=O)CCN2C(=O)c3ccccc3C2=O)cc1C | 4.19
35 | O=[N+]([O-])c1ccc(S(=O)(=O)N2CCC3(CC2)OCCN3S(=O)(=O)c2cccs2)cc1 | -50.4
36 | O=C(NCc1ccco1)c1ccc(F)c(S(=O)(=O)N2CCCCC2)c1 | -11.3
37 | COc1ccc(CCNCc2ccc(OC)c(OC)c2OC)cc1 | -37.6
38 | CC(=O)Nc1c(C(=O)O)oc2ccc(Cl)cc12 | 2.23
39 | CC(C)OC(=O)Cn1nnc(-c2ccccc2)n1 | 0.0206
40 | CCOC(=O)c1ccc(NC(=O)c2cc(C)nn2-c2ccccc2)cc1 | -7.01
41 | O=C(NC(Cc1ccccc1)c1ccc2c(c1)OCCCO2)c1ccc(F)cc1 (stereo not shown) | 8.05
42 | CN(CCOc1ccccc1)C(=O)C1CCN(C(=O)c2ccc(F)cc2)CC1 | -19.9
43 | CCCNS(=O)(=O)c1ccc(OCC(=O)N2CCc3ccccc3C2)c(C)c1 | -65.9
